Compound activity deposited in PubChem by National Center for Advancing Translational Sciences (NCATS).
The list is not random: actives were taken first. Their share in the collection is about 19%.
ELG1 DNA repair: qHTS screen for small molecules that inhibit ELG1-dependent DNA repair in human embryonic kidney (HEK293T) cells expressing luciferase-tagged ELG1. HEK293T ELG1-luciferase reporter, luminescence, 16 h; DNA damage induced by 5-fluorouridine. Potency, µM (highest dose often 46.1 µM), for inactives: at the highest dose activity change, negative = inhibition, usual class: inhibitors. 2.3% of 330,000 active. AID 504467, 2011; further: potency means the concentration at half of the fitted maximal effect; nearly all actives have a fitted effect of over 55% in size
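HEK293T cells expressing luciferase-tagged ELG1 (2,000/well) received 5-Fluorouridine plus compound or DMSO for 16 hr at 37 °C. Luciferase was read by ONE-Glo luminescence after 30 min at room temperature.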
HT1080NT lethal: qHTS for induction of synthetic lethality in tumor cells producing 2HG: qHTS for the HT-1080-NT fibrosarcoma cell line; AID 686970, 2013; HT-1080-NT fibrosarcoma viability, CellTiter-Glo ATP luminescence, 48 h; Potency, µM (series often up to 46.1 µM), for inactives: at the highest dose activity, negative = less viability, hits mostly cytotoxic; 1.6% of 360,000 active;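 further: NT is the 2HG producing partner of a matched IDH1 knockdown line; potency means the concentration at half of the fitted maximal effect; 0% = DMSO-treated cells and -100% = media-only wells without cells; nearly all actives have a fitted effect of over 55% in size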
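A 48-hour cytotoxicity screen used HT-1080-NT cells plated 2 hours before compound delivery. ATP-based CellTiter-Glo luminescence measured viability, normalized to DMSO and no-cell controls.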
HT1080 IDH1KD tx: qHTS for induction of synthetic lethality in tumor cells producing 2HG: qHTS for the HT-1080-IDH1KD cell line; HT-1080 IDH1 knockdown viability, ATP luminescence, 48 h; Potency, µM (highest dose often 46.1 µM), inactives show top-dose activity, negative = toxicity, hits mostly cytotoxic; 2% of 360,000 active;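 further: potency means the concentration at half of the fitted maximal effect; 0% = DMSO wells and -100% = cell-free medium wells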
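CellTiter-Glo luminescence after 48 h compound exposure at 37 degrees C of IDH1-knockdown HT-1080 cells in 5% FBS RPMI. %Activity scaled between DMSO wells and cell-free media wells, with curves fitted and assigned curve classes.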
DT40 TDP1 no CPT: qHTS for Inhibitors of human tyrosyl-DNA phosphodiesterase 1 (TDP1): qHTS in cells in absence of CPT; DT40 Tdp1-/- hTDP1 cells, no CPT, ATP luminescence, 48 h; Potency, µM (highest dose often 46.2 µM), without a hit: at the top dose activity change, negative = growth inhibition, most hits filed as inhibitors; 15% of 420,000 active; AID 686978, 2013; further: potency means the concentration at half of the fitted maximal effect; nearly all actives have a fitted effect of over 55% in size
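Luminescent ATP content (CellTiter-Glo) served as the growth readout. Knockout chicken DT40 cells expressing human TDP1 were exposed to compounds without camptothecin for a minimum 48 hr at 37 °C.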
IL1B secr inh: qHTS for Inhibitors of Inflammasome Signaling: IL-1-beta AlphaLISA Primary Screen. THP-1 LPS/ATP IL-1B secretion, AlphaLISA, 16 h; hits give low values. activity change, % at 57.5 µM. 4.7% of 360,000 active; in the data active means activity change below about -50%; inconclusive means mostly about -30% to -49%
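THP-1 cells pretreated 1 hr with compounds (up to 57.5 uM final), then stimulated with LPS (250 ng/mL final) plus ATP (1.25 mM final); secreted IL-1B measured by AlphaLISA after 16 hr, decreased signal indicating inhibition.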
TDP1 cell CPT: qHTS for Inhibitors of human tyrosyl-DNA phosphodiesterase 1 (TDP1): qHTS in cells in presence of CPT; chicken DT40 Tdp1-/-;hTDP1 cells + 20 nM CPT, ATP luminescence, 48 h; Potency, µM (highest dose often 46.2 µM), without a hit: at the highest dose activity change, negative = growth inhibition, most hits filed as inhibitors; 12% of 420,000 active; further: potency means the concentration at half of the fitted maximal effect; nearly all actives have a fitted effect of over 55% in size
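Chicken DT40 Tdp1-/- cells complemented with human TDP1, 400 cells/well, exposed to compounds plus 20 nM camptothecin for at least 48 h at 37 C; viability read as ATP content by CellTiter-Glo luminescence.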
* hit, by the source's call; ? = inconclusive; . = not tested or not shown; [ ] = remark or other dose. Unless noted, the call rests on the fitted dose curve; in most records, active means well fitted curve in the direction sought with a large enough effect; inconclusive means small, poorly fitted or top-dose-only effect, or another doubt; inactive means no such curve, though single readings can be large; an effect the other way counts as inactive or inconclusive. Unless noted, on the % scale 0 is the no-effect control and ±100 the full control effect.

SMILES | ELG1 DNA repair | HT1080NT lethal | HT1080 IDH1KD tx | DT40 TDP1 no CPT | IL1B secr inh | TDP1 cell CPT
COc1ccc(C(C)NC(=O)c2cccc([N+](=O)[O-])c2)cc1OC (stereo unspecified) | 7% | -2% | 0% | 0% | -5 | -4%
Cc1cc(N(C)C)c(C#N)c(NCc2ccccc2)n1 | ? | -7% | -8% | 0% | -17 | 9%
COc1ccc(/C=C/C(=O)NC2CCCCCCC2)cc1S(=O)(=O)N1CCOCC1 | -5% | ? | ? | 21µM* | 0 | 21µM*
Cc1cc([N+](C)(C)C)cc(C)c1/C=C/c1ccnc2ccccc12 | . | . | . | 3.2µM* | . | 3.5µM*
CCC(OC(=O)C(C)N1C(=O)C(=O)c2ccccc21)C(=O)Nc1ccccc1OC (stereo unspecified) | 10% | -15% | -5% | 5.8µM* | 14 | 4.6µM*
COc1ccccc1N1CCN(S(=O)(=O)CCNC(=O)c2cc(=O)c3ccccc3o2)CC1 | ? | -12% | -14% | 26µM* | 0 | ?
CC(C)C(=O)N1CCN(c2ccc([N+](=O)[O-])c(NC(C)c3ccccc3)c2)CC1 (stereo unspecified) | ? | ? | -22% | 16µM* | -64* | ?
CCOC(=O)CSc1nc2ccccc2c(=O)n1C1CCCC1 | 14% | 10% | 4% | -15% | 32 | -5%
CC(NC(=O)c1c(N)[nH]c(C(=O)c2ccccc2)c1-c1ccccc1Br)c1cccc2ccccc12 (stereo unspecified) | . | ? | ? | ? | -12 | ?
CC(C)c1ccc(OCc2ccc(C(=O)O)o2)cc1 | ? | 0% | -14% | 1% | -8 | -9%
CCn1c(C)c(C)c2cc(C(=O)N3CCCC3)ccc21 | 16% | -1% | -3% | 15% | 0 | -10%
CC1(C)Cc2cccc(OCC(=O)Nc3ccccc3F)c2O1 | ? | 15% | -2% | ? | 17 | ?
COc1ccc(-c2nc3ccc(C)cn3c2CC2CCCCC2)cc1OC | . | ? | ? | 18µM* | -21 | 18µM*
O=c1[nH]c2cc3c(cc2cc1CN(Cc1ccco1)C(=S)NCCCN1CCOCC1)OCCO3 | -19% | -12% | -15% | ? | -13 | ?
CCN(CCCNC(=O)Cn1ncc2c([nH]c3ccccc32)c1=O)Cc1ccccc1 | -2% | -2% | 2% | ? | -26 | -14%
CCS(=O)(=O)c1ccc(O)c(NC(=O)Nc2ccc(C(C)(C)C)cc2)c1 | 15µM* | ? | ? | ? | -88* | 2%
CCOc1ccccc1C(=O)Nc1nc2c(s1)CC(C)CC2 (stereo unspecified) | . | . | . | 21µM* | . | ?
COc1cc(NC(=O)CSc2nc(C)c(C(=O)Nc3ccccc3)c(-c3ccc(OC)c(OC)c3)c2C#N)c(OC)cc1Cl | . | . | . | -1% | . | 3%
Cc1ccc(-n2nc(C(=O)Nc3ccc(Cl)cn3)c3c4ccccc4n(C)c3c2=O)cc1 | . | . | . | -19% | . | -1%
CN(C)CCCN1c2ccccc2CCc2ccccc21 | -12% | -2% | -4% | . | ? | .
CCCCc1ccc(NC(=S)N2CCCC2)cc1 | ? | -2% | -2% | 15µM* | -4 | 12µM*
COC(=O)Cn1c(=O)c2c(nc3n2CCN3c2ccc(F)cc2)n(C)c1=O | . | . | . | -2% | . | -5%
CCCN(CC(=O)Nc1ccccc1C)C(=O)COc1c(Cl)cccc1Cl | 19% | 1% | -7% | -25% | 9 | -15%
COc1cc(NC(=O)CSc2ccc3c(c2)OCCO3)cc(OC)c1OC | ? | -5% | -6% | 21µM* | -3 | 21µM*
Cc1ccc(S(=O)(=O)N2CCCCC2)cc1NC(=O)c1cccs1 | -2% | 1% | -11% | -10% | -6 | 26µM*
SMILES | ELG1 DNA repair | HT1080NT lethal | HT1080 IDH1KD tx | DT40 TDP1 no CPT | IL1B secr inh | TDP1 cell CPT
CCc1ccc2c(c1)C(NC(C)=O)C(=O)N2CCN1CCOCC1 (stereo unspecified) | -2% | 14% | 1% | 1% | 24 | 17%
Cc1ccc(NC(=O)c2cc(S(=O)(=O)N3CCCCC3)cs2)cc1 | ? | ? | -4%[9.24 µM] | -20% | -73* | -9%
Cn1c(=O)c2nc(NCc3ccccc3)cnc2n(C)c1=O | 5% | -2% | 13% | 13µM* | 8 | ?
COc1ccc(OC)c(CCNC(=O)c2ccccc2NC(=O)C2=C(C)OCCS2)c1 | ? | 0% | -15% | ? | 0 | ?
Cc1cc(F)ccc1N1CCC(N2CCN(CCC(C)C)C(CCO)C2)CC1 (stereo unspecified) | ? | 18µM* | ? | 23µM* | -66* | ?
COc1ccc(NC(=O)CSc2cc(C)ccc2C)cn1 | -7% | 7% | 13% | 16µM* | -22 | ?
CSc1ccc(C(=O)C2CCCN(C(=O)Cn3cnnn3)C2)cc1 (stereo unspecified) | 3% | 0% | 3% | -5% | 5 | -3%
CCN(CC(=O)N1CCc2ccccc2C1)S(=O)(=O)c1ccc2ccccc2c1 | -2% | -1% | -5% | ? | -1 | ?
CC(C)(C)Nc1nc(SCC(=O)Nc2ccccc2)nc(N2CCOCC2)n1 | -19% | -6% | -2% | 23µM* | -90* | ?
COc1ccccc1[C@]1(C)ON(c2ccccc2C(F)(F)F)C1=O | 21µM* | ? | ? | ? | -100* | 26µM*
CCC(C)Sc1ccc([C@@H]2[C@@H]3C(=O)N(CC)C(=O)[C@@H]3[C@]3(C(=O)OC)CCCCN23)cc1 (stereo partly specified) | -25% | 0% | 20% | 21µM* | 1 | ?
COc1cc(C(=O)N2CCCN(C)CC2)cc(OC)c1C | 11% | 22% | 17% | 5% | -20 | -3%
